Bioassay records deposited in PubChem by National Center for Advancing Translational Sciences (NCATS).
EPAC1 antagonist = blocks human EPAC1 exchange factor | O95398 | EPAC1 GEF assay, Rap1b-BODIPY-GDP exchange fluorescence | Potency, µM (highest dose often 115 µM), inactives show top-dose activity change, negative = inhibition, most hits filed as inhibitors | 0.14% of 360,000 active | AID 720709;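 also: plate controls were vehicle for no effect and positive control for full effect; nearly all actives have a fitted effect of over 50% in size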
Target sequence (O95398 whole entry, looked up): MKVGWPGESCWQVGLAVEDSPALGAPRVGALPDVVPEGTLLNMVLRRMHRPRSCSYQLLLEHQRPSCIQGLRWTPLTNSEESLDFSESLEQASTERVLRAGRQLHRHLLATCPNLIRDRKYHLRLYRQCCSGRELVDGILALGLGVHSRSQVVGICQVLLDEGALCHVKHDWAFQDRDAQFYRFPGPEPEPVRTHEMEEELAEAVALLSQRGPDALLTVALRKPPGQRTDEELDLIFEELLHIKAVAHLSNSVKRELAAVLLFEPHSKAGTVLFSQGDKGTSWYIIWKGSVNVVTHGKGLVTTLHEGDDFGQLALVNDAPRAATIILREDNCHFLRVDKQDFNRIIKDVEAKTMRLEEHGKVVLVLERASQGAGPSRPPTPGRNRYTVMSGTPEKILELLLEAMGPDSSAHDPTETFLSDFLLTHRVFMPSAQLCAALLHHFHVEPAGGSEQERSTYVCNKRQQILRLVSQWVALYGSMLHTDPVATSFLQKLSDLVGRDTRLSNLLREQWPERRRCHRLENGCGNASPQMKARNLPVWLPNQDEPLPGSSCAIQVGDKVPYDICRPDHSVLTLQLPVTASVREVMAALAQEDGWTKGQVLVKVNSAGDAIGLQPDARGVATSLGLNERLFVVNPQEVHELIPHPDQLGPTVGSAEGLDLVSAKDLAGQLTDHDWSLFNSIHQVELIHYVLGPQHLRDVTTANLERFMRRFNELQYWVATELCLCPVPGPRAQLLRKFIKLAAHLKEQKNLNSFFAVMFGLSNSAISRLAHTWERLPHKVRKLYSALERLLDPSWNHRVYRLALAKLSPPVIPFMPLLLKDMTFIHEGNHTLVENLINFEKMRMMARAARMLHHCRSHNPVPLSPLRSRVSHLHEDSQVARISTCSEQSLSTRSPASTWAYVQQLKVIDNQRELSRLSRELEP
BRCA1 expr act = BRCA1 expression activation; MCF7-BRCA1-FFLuc reporter, luminescence, 48 h; response scale: scaled: vehicle 0%, 10 µM genistein 100%; Potency, µM (series often up to 46.1 µM), for the others: at the highest dose activation, hits mostly activators; AID 624202; 1.1% of 380,000 active; also: nearly all actives have a fitted effect of over 80% in size
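Luminescence from a BRCA1-driven firefly luciferase in MCF7 cells was the read-out, taken 15 min after substrate addition following 48 h compound exposure at 37 °C. Data were normalized to a 10 microM genistein control and DMSO vehicle.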
USP1 inh = blocks the human USP1/UAF1 deubiquitinase complex | O94782 | recombinant USP1/UAF1, Ub-Rhodamine cleavage fluorescence | Potency, µM (highest dose often 57.1 µM), inactives show top-dose activity change, negative = inhibition, hits mostly inhibitors | 0.23% of 390,000 active | AID 743255; also: % is scaled to controls: 0 for no effect and ±100 for the full control effect; nearly all actives have a fitted effect of over 60% in size
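In this screen, compounds sit with the deubiquitinase complex (1nM) for 15 min at room temperature before Ub-Rho is added at 150nM final. Fluorescence rise is then followed for 6 reads every 60 seconds.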
EPAC2 ag = agonists of human EPAC2 (RAPGEF4) | EPAC2 activation, biochemical qHTS; response scale: 100% = 6.5 mM cAMP response | Q8WZA2 | Potency, µM (top dose mostly 154 µM), inactives show at the top dose activation, hits mostly activators | 0.079% of 360,000 active | AID 720711; also: nearly all actives have a fitted effect of over 50% in size
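Setup: EPAC2 100 nM, labeled Rap1B complex 250 nM, free GDP 50 uM. Compound titrations pinned in, brief spin, 5 min room temperature incubation. Kinetic fluorescence read over 30 min, normalized to 6.5 mM cAMP.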
EPAC1 agonist = EPAC1 (human) agonism; O95398; EPAC1 agonist qHTS, biochemical assay; response scale: 100% = response to 6.5 mM cAMP; Potency, µM (doses to about 154 µM), for the others: top-dose activation, usual class: activators; 0.073% of 360,000 active; AID 720707; also: nearly all actives have a fitted effect of over 60% in size
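Compounds were pinned as a concentration titration into mixtures of EPAC1 (100 nM), BODIPY-GDP-loaded Rap1B (250 nM) and GDP (50 uM). After 5 min at room temperature, fluorescence was followed for 30 min; activity was scaled to 6.5 mM cAMP.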
EPAC2 antag = antagonists of human EPAC2; Q8WZA2; EPAC2 GEF exchange of Rap1B-BODIPY-GDP, fluorescence; Potency, µM (titrated, usually from 114 µM), without a hit: at the top dose activity, negative = inhibition, hits mostly inhibitors; 0.18% of 360,000 active; AID 720708; also: % is scaled to controls: 0 for no effect and ±100 for the full control effect; nearly all actives have a fitted effect of over 45% in size
* = called active by the depositor; ? = inconclusive; . = no result shown; [ ] = remark or other dose. A selection: hits, their analogues and other compounds. The true share with any hit is near 1.4%. Calls follow the shape of the dose curve; as a rule, active = well fitted curve in the direction sought with a large enough effect; inconclusive = small, poorly fitted or top-dose-only effect, or another doubt; inactive = no such curve, though single readings can be large; an effect the other way counts as inactive or inconclusive. Potency is read from the fitted curve at half-maximal effect.

SMILES | EPAC1 antagonist | BRCA1 expr act | USP1 inh | EPAC2 ag | EPAC1 agonist | EPAC2 antag
O=C(CSc1nnc(-c2ccco2)n1Cc1ccccc1)c1ccccc1 | -3% | 4µM* | -22% | 8% | 5% | -3%
N#CC(C#N)=C1C=C2C=C(N3CCCCCC3)CCC2CC1 (stereo not given) | 135% | -16% | 4µM* | 89% | 94% | 239%[57.1 µM]
COc1cc2c(cc1OC)C(c1ccccc1)N(C(=O)c1ccco1)CC2 (stereo not given) | -30% | -24% | -3% | 15% | -4% | 10µM*
COc1ccc(CCNC(=O)c2ccc(Cl)cc2)cc1 | 11% | 16% | -6% | 4% | 2% | 17%
Cc1cc(C)nc(Nc2ccc(C(=O)O)cc2)n1 | 7% | 2.8µM* | -6% | 11% | 10% | 5%
O=C(Nc1ccc(NC(=O)c2cccs2)cc1)c1cccs1 | -8% | 24% | ? | 1% | -2% | 2%
C=C(CCO)C1=CCN(S(=O)(=O)C(C)(C)C)[C@H]1CCO | 7% | -7% | -23% | 18% | -19% | ?
CC(=O)c1cccc(-c2ccnc3c2CC(C(=O)Nc2cccc(NS(C)(=O)=O)c2)O3)c1 (stereo not given) | 4% | -26% | . | 4% | 0% | 6%
Oc1oc(-c2ccccc2)nc1C=NCc1ccccc1 | -6% | 10µM* | -14% | 24% | 16% | 0%
Cc1nc2cc(-c3ccc(Br)cc3)[nH]n2c(=O)c1Cl | -9% | 4.5µM* | -16% | 0% | 13% | 4%
Nc1c(C(=O)NCC2CCCO2)c2nc3ccccc3nc2n1/N=C/c1ccncc1 (stereo not given) | 11% | 4% | -30% | -8% | 16% | -2%
Cc1cccc(C)c1NC(=O)C1(C)CCC(=O)N1C1CCN(Cc2ccccc2)CC1 (stereo not given) | 14% | 16% | . | 6% | -1% | 7%
COc1ccccc1/C=C1\SC(=S)N(NS(=O)(=O)c2ccccc2)C1=O | 56µM* | -4% | -3% | -5% | 5% | ?
CC[n+]1c(/C=C/C=C/N(C(C)=O)c2ccccc2)sc2cc(OC)ccc21 | 141% | -84% | 28µM* | ? | 100µM* | 46%
CC1CCN(C(=O)CSCc2ccc(Cl)cc2)CC1 | -8% | 2.8µM* | 6% | 2% | 3% | -24%
CC(C)OC(=O)c1ccc(NC(=O)c2ccccc2)cc1 | -11% | 2.5µM* | -4% | -9% | 0% | -15%
Cc1cc2c(cc1C)-n1nnnc1C(N1CCN(c3ccccn3)CC1)C(c1ccc3c(c1)OCO3)=N2 (stereo not given) | 4% | . | . | 7% | 4% | 0%
COc1cccc(-c2cc(C(=O)N3CCCCC3C)no2)c1 (stereo not given) | -5% | 2.8µM* | -10% | 21% | 10% | -2%
COc1cccc(-c2nnc(-c3ccc(C(F)(F)F)cc3)o2)c1 | 7% | 13µM* | -24% | 1% | -7% | 3%
CCOC(=O)c1ccc(NC(=O)c2ccco2)cc1 | 2% | 7.1µM* | -15% | 1% | -8% | 4%
O=C1CC(=O)Nc2cc(S(=O)(=O)Nc3ccc(Cl)c(C(F)(F)F)c3)ccc2N1 | -26% | -2% | -10% | -6% | -1% | 35µM*
O=C(N/N=C/c1ccccc1O)c1cccc(C(F)(F)F)c1 | 7.9µM* | -93% | -13% | -3% | -10% | -9%
Cc1ccc(C)c(NC(=S)NNc2ccc(F)cc2F)c1 | -8% | -20% | -13% | 10% | -6% | -2%
c1ccc(-c2nc(-c3ccncc3)no2)cc1 | -9% | ? | 2% | 8% | -1% | -8%
COc1ccc(N=C2NC(=O)S/C2=C\c2ccc(N(C)C)cc2)cc1 | -4% | ? | 25µM* | 11% | ? | 3%
SMILES | EPAC1 antagonist | BRCA1 expr act | USP1 inh | EPAC2 ag | EPAC1 agonist | EPAC2 antag
O=C(Nc1nnc([C@@H]2C[C@H](O)[C@@H](CO)O2)s1)c1ccccc1Cl | -7% | 39% | . | 3% | -9% | 10%
CC1Cc2nc(SCC(=O)Nc3ccc4c(c3)OCCO4)n(C)c(=O)c2S1 (stereo not given) | 19% | -3% | -17% | 3% | -3% | -2%
O=C(Nc1nnc([C@@H]2C[C@H](O)[C@@H](CO)O2)s1)c1cccc2ccccc12 | 12% | 8.9µM* | . | -1% | -4% | -12%
NS(=O)(=O)Nc1c(Br)cc(Br)c2cccnc12 | . | -1% | . | . | . | .
Cc1nc(=O)c(-c2ccccc2)c(C)n1-c1ccccc1Cl | 2% | -1% | -7% | 7% | -7% | 4%
COc1cccc(-c2ccnc3c(-c4ccccc4)c(C)nn23)c1 | . | 11µM* | ? | . | . | .
CCOC(=O)[C@H]1[C@H]2COc3ccc(C)cc3[C@@H]2N2C(=O)c3ccc(F)cc3NC(=O)[C@@]12C | -13% | -8% | -7% | 10% | 7% | -30%
CC(/C=C/c1ccc2c(c1)OCO2)=N\NC(=O)c1cccc([N+](=O)[O-])c1 | -1% | -44% | -7% | 6% | 2% | -7%
NC(=O)C1CCN(c2nc(-c3cccc(Cl)c3)cs2)CC1 | -14% | 4µM* | . | 7% | -8% | -11%
Cc1ccc(NC(=O)CNC(=O)c2ccco2)cc1 | -9% | 11µM* | 6% | -1% | 0% | 20%
C/C(=C1/C=Nc2ccccc21)c1ccc(N(C)C)cc1 | . | -39% | . | . | . | .
COCCOc1ccc(C(F)(F)F)cc1NC(=O)COC(=O)C1=COCCO1 | -7% | -4% | 0% | 4% | -49% | -5%
Cc1cc(O)c(C(C)C)cc1N=Cc1ccc(N(C)C)cc1 | 11% | -16% | 32µM* | -3% | 1% | 6%
O=S(=O)(Nc1ccc(-c2nc3cccnc3s2)cc1)c1ccccc1F | -10% | 10µM* | -22% | -5% | 0% | 16%
Oc1[nH]c2ccc(Br)cc2c1N=Nc1ccc(F)cc1 | ? | -32% | ? | -170% | -129% | 71µM*
CC(=O)Oc1ccc2nonc2c1OC(C)=O | . | 3% | . | . | . | .
CCOc1ccc(-c2nc(CSCC(=O)N3CCN(c4cccc(C(F)(F)F)c4)CC3)c(C)o2)cc1 | . | . | -6% | . | . | .
O=C(CCC(=O)N1CCN(c2ccc(F)cc2)CC1)N1CCN(c2ccc(F)cc2)CC1 | -8% | -8% | -21% | 4% | -2% | 2%
CC1CCc2c(C(=O)NCc3ccccn3)csc2C1 (stereo not given) | -18% | 11µM* | -8% | 4% | -16% | -2%
COc1ccccc1CNc1ncnc2cc(Cl)ccc12 | 6% | -46% | -21% | 0% | -1% | 0%
CCc1cccc(CC)c1N1C(=O)COCC1=O | -1% | 3% | -14% | -3% | -10% | 4%
